Source: PubChem
Sampled rows, rich in hits. Any-hit rate of the full collection: about 6.8%.
T cruzi growth = T. cruzi intracellular proliferation inhibitors, primary screen, cell-based, beta-gal Tulahuen parasites, NIH3T3 host, luminescence | T. cruzi beta-gal in NIH3T3, GalScreen luminescence, 90 h | inhibition, % at 8.34 µM | 77,000 tested, 5.9% active;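 active means mean inhibition above about 93%, with at least 55% of replicates each passing it, limit read from the data, passing the limit was not always enough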
Pf Dd2 inh = P. falciparum Dd2 growth inhibitors, primary screen, SYBR Green fluorescence, single dose replicates; 72 h; active compounds read low; activity change, % at 10 µM; 94,000 tested, 2.3% active; AID 1159554, 2015; in the data active means activity change below about -80%
C diff growth = C. difficile growth inhibitors, primary screen, HTS. growth activity, negative = inhibition, % at 16 µg/mL (by protocol). Clostridium difficile clinical isolate growth, OD600, 24 h; active compounds read low. 86,000 tested, 0.25% active. AID 1259249, 2017;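 active means mean growth activity at or below -80% and every replicate also at or below -80%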;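 further: 0% = DMSO wells and -100% = levofloxacin 16 µg/mL wells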
Starred values were filed as active, the others as inactive; . = no result shown; ! = not confirmed by another sample.

SMILES | T cruzi growth | Pf Dd2 inh | C diff growth
C[C@H]1CN([C@@H](C)CO)C(=O)c2c(c3ccccc3n2C)-c2ccccc2CO[C@H]1CN(C)Cc1ccc(Oc2ccccc2)cc1 | . | -84* | 2
COc1ccc(S(=O)(=O)N(C)C[C@@H]2OCCCC[C@@H](C)Oc3ccc(NC(=O)Nc4ccc(C(F)(F)F)cc4)cc3C(=O)N([C@H](C)CO)C[C@@H]2C)cc1 | 59 | -84* | 7
COc1ccc(NC(=O)N2[C@@H]3CNC[C@H]2C3c2ccc(-c3ccc(OC)cc3)cc2)cc1 (stereo partly drawn) | . | -33 | -11
COc1ccc(CN(C)C[C@@H]2Oc3c(NC(=O)c4ccc(-c5nccs5)cc4)cccc3C(=O)N([C@H](C)CO)C[C@H]2C)cc1 | 16 | -84* | -12
Cc1noc(C)c1NC(=O)Nc1ccc2c(c1)C(=O)N(C)[C@@H]1CC[C@@H](CC(=O)N[C@@H]3CCN(Cc4ccccc4)C3)O[C@@H]1CO2 | 10 | 12 | -10
CCCNC(=O)N1[C@@H](C#N)[C@@H](c2ccc(C3=CCCCC3)cc2)[C@@H]1CO | 83 | -9 | -1
C[C@@H]1CCCCO[C@H](CN(C)Cc2ccc(Cl)c(Cl)c2)[C@@H](C)CN([C@H](C)CO)C(=O)c2cc(N(C)C)ccc2O1 | 86 | -65 | .
CCN1[C@@H]2c3ccc(-c4ccc(F)cc4)c(=O)n3C[C@@H]2[C@@H](CO)[C@@H]1C(=O)Nc1ccccc1 | . | -58 | 1
COCC(=O)Nc1ccc2c(c1)[C@@H]1C[C@@H](CC(=O)NCc3ccc(Cl)cc3)O[C@@H](CO)[C@@H]1O2 | -28 | -19 | 0
C[C@@H]1CN([C@@H](C)CO)C(=O)c2cc(NC(=O)C3CCCCC3)ccc2O[C@@H]1CN(C)C(=O)Nc1ccc(C(F)(F)F)cc1 | 33 | -14 | -3
C[C@@H]1CCCCO[C@@H](CN(C)C(=O)Nc2ccc(C(F)(F)F)cc2)[C@@H](C)CN([C@@H](C)CO)C(=O)c2cc(NC(=O)C3CCCCC3)ccc2O1 | . | -92* | -2
CC(=O)N(C)C[C@H]1Oc2ncc(C#Cc3cccc(F)c3)cc2C(=O)N([C@@H](C)CO)C[C@H]1C | 13 | -8 | 1
CCS(=O)(=O)Nc1ccc2c(c1)C(=O)N(C)C[C@H](OC)[C@@H](C)CN(C(=O)COC)[C@@H](C)CO2 | 22 | -8 | 20
C/C=C/c1ccccc1[C@H]1[C@@H](CO)N(C(=O)Nc2ccccc2F)[C@H]1C#N | . | 2 | 16
C[C@@H]1CCCCO[C@H](CN(C)Cc2ccc(C(F)(F)F)cc2)[C@H](C)CN([C@@H](C)CO)C(=O)c2cc(NC(=O)CCCN(C)C)ccc2O1 | 66 | -89* | -6
CCCN1[C@@H]2Cn3c(ccc(-c4ccccc4)c3=O)[C@H]1[C@@H](C(=O)NCCCN1CCOCC1)[C@@H]2CO | 37 | 10 | -2
C/C=C/c1cnc2c(c1)C(=O)N([C@H](C)CO)C[C@H](C)[C@H](CN(C)S(=O)(=O)c1ccc(C)cc1)O2 | 20 | 2 | 2
C/C=C/c1ccc([C@H]2[C@@H](CO)N(CC3CC3)[C@@H]2CNC(=O)NC(C)C)cc1 | . | -6 | 5
CCNC(=O)C[C@@H]1CC[C@@H]2[C@H](COC[C@@H](O)CN2C(=O)Nc2ccc(C(F)(F)F)cc2)O1 | -16 | 16 | -94*!
CO[C@@H]1CN(C)C(=O)c2cc(NC(=O)Nc3ccc(F)cc3)ccc2OC[C@H](C)NC[C@H]1C | -100 | -8 | 1
C[C@@H]1CN([C@@H](C)CO)C(=O)c2cc(NC(=O)Nc3cccc4ccccc34)ccc2O[C@H]1CN(C)S(=O)(=O)c1ccccc1 | 14 | -1 | -7
CC(C)CC#Cc1ccc2c(c1)O[C@@H](CN(C)Cc1cccnc1)[C@H](C)CN([C@H](C)CO)S2(=O)=O | 87 | . | 21
COc1ccc2c3c([nH]c2c1)[C@@H](CO)N(Cc1cccc(Cl)c1)CC31CCN(C(C)=O)CC1 | . | -88* | 7
O=S(=O)(c1ccccc1F)N1CCCCN2[C@H](CO)[C@@H](c3ccc(-c4cccnc4)cc3)[C@@H]2C1 | 94 | 31 | -20
COc1cccc(CN2CC3(CN(CC4CC4)C3)c3c([nH]c4cc(OC)ccc34)[C@@H]2CO)c1 | . | -58 | 7
SMILES | T cruzi growth | Pf Dd2 inh | C diff growth
COc1cccc(-c2ccc([C@H]3[C@@H](CO)N4CCCCN(Cc5cncnc5)C[C@@H]34)cc2)c1 | 88 | 13 | -4
C[C@@H]1CN([C@@H](C)CO)C(=O)c2cc(NC(=O)Nc3cccc4ccccc34)ccc2O[C@@H](C)CCCCO[C@H]1CN(C)Cc1ccc(C(=O)O)cc1 | 11 | 45 | 4
C[C@@H]1CCCCO[C@H](CN(C)S(=O)(=O)c2cccs2)[C@H](C)CN([C@@H](C)CO)C(=O)c2cc(NC(=O)Cc3ccccc3)ccc2O1 | -29 | -46 | -4
C[C@H]1CN([C@@H](C)CO)C(=O)Cc2cc(NC(=O)Cc3ccccc3)ccc2O[C@H]1CN(C)Cc1ccc(C(=O)Nc2ccccc2N)cc1 | . | -86* | -4
Cc1ccc(S(=O)(=O)N(C)C[C@@H]2OCCCC[C@@H](C)Oc3ccc(NC(=O)Nc4ccccc4)cc3C(=O)N([C@@H](C)CO)C[C@@H]2C)cc1 | 25 | -91* | 21
O=C(NC[C@H]1CC[C@@H]2[C@@H](CN2Cc2ccccc2F)O1)C1CC1 | . | 14 | 4
CN(C)CC(=O)N[C@H]1CC[C@@H](CC(=O)NCCN2CCCCC2)O[C@H]1CO | -52 | 6 | 5
C/C=C/c1ccccc1[C@H]1[C@@H](C#N)N(C(=O)NC2CCCC2)[C@H]1CO | . | -82* | -3
Cc1ccc(S(=O)(=O)N(C)C[C@H]2OCCCC[C@@H](C)Oc3ccc(NC(=O)C4CCCCC4)cc3C(=O)N([C@@H](C)CO)C[C@H]2C)cc1 | 29 | -57 | -4
C[C@@H]1CCCCO[C@H](CN(C)Cc2ccc(C(F)(F)F)cc2)[C@@H](C)CN([C@@H](C)CO)C(=O)c2cc(NC(=O)Nc3ccc4c(c3)OCO4)ccc2O1 | 78 | -81* | .
CO[C@H]1CN(C)C(=O)c2cc(NC(=O)Nc3ccc(Cl)c(Cl)c3)ccc2OC[C@H](C)NC[C@H]1C | -43 | -84* | -99*
COCCNC(=O)C[C@@H]1C[C@H]2c3cc(NC(=O)C4CCOCC4)ccc3O[C@H]2[C@H](CO)O1 | 6 | -27 | .
COc1ccccc1-c1ccc([C@@H]2[C@@H](C#N)N(C(=O)c3cccc(F)c3)[C@@H]2CO)cc1 | 68 | -37 | 10
O=C(Nc1cccc(F)c1)N1CC(=O)N2[C@H](CO)[C@@H](c3ccc(-c4ccccc4F)cc3)[C@@H]2C1 | . | -24 | -4
CCc1cnc(N2[C@H](C#N)[C@@H](c3ccc(C#CC(C)C)cc3)[C@H]2CO)s1 | 83 | -23 | -14
CCCc1cn(CC[C@H]2CC[C@H](NC(=O)CCN3CCCCC3)[C@@H](CO)O2)nn1 | . | 1 | -1
C/C=C/c1ccccc1[C@H]1[C@@H](CO)N(C(=O)NC2CCCC2)[C@H]1C#N | . | -5 | -13
